This is an account of results in PubChem BioAssay (NCI).

Among the test systems are DU-145 prostate; K-562 leukemia; MALME-3M melanoma; MDA-MB-231 breast; RXF 393 renal; SF-268 CNS; SF-295 CNS; SF-539 CNS; UACC-257 melanoma; M14 melanoma; HCT-15 colon; HT29 colon; SNB-75 CNS; U251 CNS; PC-3 prostate; SK-MEL-5 melanoma; UACC-62 melanoma; LOX IMVI melanoma; SK-MEL-28 melanoma.
Common to all, as to test: NCI-60 one-dose screen, 48 h (100 = growth as untreated, 0 = no growth, -100 = all killed)
Conditions in all cases: 10 µM unless noted

Structures are written as SMILES. Compounds without any hit were thinned out: in the full panel of roughly 83,000, 20% have a hit.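 Activity criterion: percent growth below 10, measured after cells in 96-well plates were exposed to a single compound concentration for 48 hours.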 Values without a mark were called inactive. Calls of active or inactive are those of the source.

Take `CC(C)(C)c1cc(C(=O)Nc2ccc(C(=O)NCCN)cc2)cc(C(C)(C)C)c1`: the growth with DU-145 prostate was 40.5%; with K-562 leukemia, -42.5% (active); with MALME-3M melanoma, 15.1%; in the assay on MDA-MB-231 breast, -43.7% (active); in the assay with RXF 393 renal it was 19.5%; in the assay on SF-268 CNS it was 57%. Also, the growth is 36.4% in the assay with SF-295 CNS; -52.8% (active) in the assay on SF-539 CNS; 68.6% in the assay on UACC-257 melanoma; -71% (active) with M14 melanoma; 76.6% in the assay with HCT-15 colon; -21.7% (active) in the assay with HT29 colon. Moreover, the growth in the assay on SNB-75 CNS was 55.6%; with U251 CNS it was -6.92% (active); in the assay with PC-3 prostate it was 25.9%; in the assay with SK-MEL-5 melanoma, 23.8%; in the assay with UACC-62 melanoma, -71.8% (active); with LOX IMVI melanoma, -65.5% (active). Further, the growth in the assay with SK-MEL-28 melanoma is -64.4% (active).

Regarding `CC(C)C1=NOC(=O)C1=Cc1cn(-c2ccccc2)nc1-c1cccc([N+](=O)[O-])c1`, the growth in the assay with DU-145 prostate was 84.9%; with K-562 leukemia it was 33.4%; in the assay on MALME-3M melanoma, 109%; in the assay with MDA-MB-231 breast it was 93.1%; with RXF 393 renal it was 68.9%; in the assay with SF-268 CNS, 94.1%. The growth in the assay with SF-295 CNS is 99.1%; in the assay with SF-539 CNS it was 98.1%; with UACC-257 melanoma, 104%; with M14 melanoma, 78.3%; with HCT-15 colon, 60.4%; with HT29 colon, 70.5%. The growth with SNB-75 CNS is 86.5%; in the assay with U251 CNS, 66.7%; in the assay on PC-3 prostate it was 73%; in the assay with SK-MEL-5 melanoma it was 90%; with UACC-62 melanoma it was 83.9%; in the assay with LOX IMVI melanoma it was 0.102% (active). The growth with SK-MEL-28 melanoma is 93.4%.

`CCn1cc(-c2ccnc(NCCNS(=O)(=O)c3ccc(Br)cc3)c2)c(-c2cccc(OC)c2)n1`: the growth with DU-145 prostate is 84.7%; in the assay with K-562 leukemia, 42.1%; with MALME-3M melanoma, 70.9%; in the assay with MDA-MB-231 breast, 80.8%; with RXF 393 renal, 99.8%; in the assay with SF-268 CNS, 71.5%. The growth was 95.4% with SF-295 CNS; 78.3% in the assay with SF-539 CNS; 89.8% in the assay with UACC-257 melanoma; 83.3% in the assay with M14 melanoma; 69.2% with HCT-15 colon; 56.5% in the assay on HT29 colon. Also, the growth is 81.7% in the assay with SNB-75 CNS; 58.8% in the assay on U251 CNS; 41.7% with PC-3 prostate; 64% with SK-MEL-5 melanoma; 71% in the assay with UACC-62 melanoma; 94.2% with LOX IMVI melanoma. Besides, the growth in the assay on SK-MEL-28 melanoma is 100%.

With `C[C@@H]1C[C@H]2C(=O)O[C@@H](C)[C@H](NC(=O)[C@H](Cc3cc(F)cc(F)c3)NC(=O)Nc3ccc(C4CC4)cc3F)C(=O)N3CCC[C@H]3C(=O)N3CCCC[C@H]3C(=O)N[C@@H](C)C(=O)N2C1`, the growth in the assay with DU-145 prostate was 21.8%; in the assay with K-562 leukemia, 17.5%; with MALME-3M melanoma it was 18.5%; with MDA-MB-231 breast, -14.4% (active); in the assay with RXF 393 renal, -1.09% (active); in the assay with SF-268 CNS, 22.5%. Further, the growth in the assay on SF-295 CNS is -1.67% (active); with SF-539 CNS, 24.7%; with UACC-257 melanoma it was 6.5% (active); with M14 melanoma it was 10.7%; with HCT-15 colon, 6.12% (active); in the assay on HT29 colon, 10.5%. For the same compound, the growth in the assay on SNB-75 CNS is 6.49% (active); in the assay with U251 CNS, 20.3%; with PC-3 prostate, 12%; in the assay on SK-MEL-5 melanoma it was -47.6% (active); in the assay with UACC-62 melanoma, 3.87% (active); in the assay with LOX IMVI melanoma it was 19.2%. In addition, the growth in the assay with SK-MEL-28 melanoma is 18.3%.

As for `CCN(CC)CCCCCCNc1cccc2cc(Br)cnc12`, the growth in the assay on DU-145 prostate is 91.4%; in the assay with K-562 leukemia, -27.8% (active); in the assay with MALME-3M melanoma, 47.9%; in the assay with MDA-MB-231 breast, 67.9%; in the assay with RXF 393 renal, 91%; in the assay with SF-268 CNS, 74.9%. For the same compound, the growth in the assay on SF-295 CNS is 84.8%; in the assay with SF-539 CNS it was 94.4%; in the assay with UACC-257 melanoma it was 80.7%; with M14 melanoma it was 50.1%; with HCT-15 colon, 84.7%; in the assay on HT29 colon, 16.9%. In addition, the growth with SNB-75 CNS is 92.2%; in the assay with U251 CNS, 81.2%; with PC-3 prostate it was 54.2%; in the assay with SK-MEL-5 melanoma, 94.7%; with UACC-62 melanoma, 113%; in the assay with LOX IMVI melanoma, 69.3%. Further, in the assay with SK-MEL-28 melanoma, the growth was 108%.

With `O=C1NC(=O)C(Cc2ccccc2)(Cc2ccccc2)N1`, the growth in the assay on DU-145 prostate is 111%; in the assay on K-562 leukemia, 108%; in the assay with MALME-3M melanoma, 109%; in the assay on MDA-MB-231 breast, 98.4%; in the assay on RXF 393 renal it was 117%; in the assay on SF-268 CNS it was 95.1%. Besides, the growth in the assay on SF-295 CNS is 94.2%; in the assay with SF-539 CNS, 102%; with UACC-257 melanoma, 105%; with M14 melanoma, 93.9%; in the assay on HCT-15 colon, 102%; in the assay on HT29 colon, 94.1%. Besides, the growth in the assay with SNB-75 CNS is 85.2%; in the assay on U251 CNS, 101%; in the assay with PC-3 prostate, 83.2%; with SK-MEL-5 melanoma, 94.3%; in the assay with UACC-62 melanoma it was 97%; in the assay on LOX IMVI melanoma it was 89.4%. In addition, the growth in the assay with SK-MEL-28 melanoma was 119%.

In the case of `C[C@H]1[C@H](C)CC[C@]2(C(=O)O)CC[C@]3(C)C(=CC[C@@H]4[C@@]5(C)C/C(=C/c6ccco6)C(=O)C(C)(C)[C@@H]5CC[C@]43C)[C@H]12`, the growth in the assay with DU-145 prostate was -73.1% [100 µM] (active); in the assay with K-562 leukemia, 7.11% [100 µM] (active); with MALME-3M melanoma, -86% [100 µM] (active); in the assay with MDA-MB-231 breast, -81.5% [100 µM] (active); in the assay with RXF 393 renal, -84% [100 µM] (active); in the assay with SF-268 CNS, -58.7% [100 µM] (active). Besides, the growth is -79.4% [100 µM] (active) in the assay on SF-295 CNS; -80.1% [100 µM] (active) with SF-539 CNS; -39.1% [100 µM] (active) in the assay on UACC-257 melanoma; -43.6% [100 µM] (active) in the assay with M14 melanoma; -71.2% [100 µM] (active) in the assay on HCT-15 colon; -67.9% [100 µM] (active) with HT29 colon. The growth in the assay with SNB-75 CNS is -55.9% [100 µM] (active); with U251 CNS, -64.5% [100 µM] (active); in the assay with PC-3 prostate, -67.1% [100 µM] (active); in the assay with SK-MEL-5 melanoma, -91.7% [100 µM] (active); in the assay on UACC-62 melanoma it was -94.4% [100 µM] (active); in the assay with LOX IMVI melanoma, -91.7% [100 µM] (active). Moreover, the growth in the assay with SK-MEL-28 melanoma is -79.2% [100 µM] (active).
